Most compounds without a hit are left out; they make up all but 10% or so of the library.
G9a block – inhibitors of human histone lysine methyltransferase G9a. G9a H3K9 monomethylation, AlphaScreen, 2 h. AID 504332. Potency, µM (series often up to 102 µM), inactives show top-dose activity, negative = inhibition, hits mostly inhibitors. Q96KQ7. actives 8.8% (n = 350,000); further: on the % scale 0 is the no-effect control and ±100 the full control effect; nearly all actives have a fitted effect of over 75% in size
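G9a (20 nM) was preincubated 15 min with compound, then reacted 2 h at room temperature with 500 nM biotin-H3K9 peptide and 20 µM SAM. Monomethyl-H3K9 detected by AlphaScreen using anti-H3K9me1 antibody.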
BAZ2B block – BAZ2B (human) inhibition; AID 504333; actives 4.4% (n = 360,000); AlphaScreen BAZ2B-H3K14Ac peptide displacement; Q9UIF8; Potency, µM (highest dose often 114 µM), inactives show at the highest dose activity change, negative = inhibition, usual class: inhibitors; further: on the % scale 0 is the no-effect control and ±100 the full control effect; nearly all actives have a fitted effect of over 60% in size
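Protein-peptide AlphaScreen: BAZ2B 50 nM, b-H3K14Ac 50 nM, 1x PBS pH 7.4 + 0.01% Tween-20. Preincubation 30 min RT; cpd 30 min RT (top 110 uM); beads 20 min RT, light-protected.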
HP1b binding inh – blocks HP1-beta chromodomain binding to methylated histone tails; P83916; AlphaScreen HP1-beta / biotin-H3K9me3 peptide binding; Potency, µM (top dose mostly 114 µM), for inactives: at the highest dose activity change, negative = inhibition, usual class: inhibitors; actives 0.56% (n = 390,000); further: nearly all actives have a fitted effect of over 70% in size
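Compound inhibition of the preformed complex between 50 nM HP1-beta and 50 nM biotinylated H3K9me3 peptide was read by AlphaScreen. Buffer was PBS pH 7.4 with 0.01% Tween-20. Incubations ran 30 min at room temperature, with 10 ug/mL donor/acceptor beads.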
GLS inhibitor – inhibitors of human glutaminase (GLS) | Potency, µM (titrated, usually from 45.5 µM), without a hit: at the top dose activity change, negative = inhibition, hits mostly inhibitors | O94925 | actives 0.21% (n = 410,000) | GLS enzymatic activity, qHTS titration; further: on the % scale 0 is the no-effect control and ±100 the full control effect
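hKGA; 45 mM KH2PO4 pH 8.2 + 0.02% Tween-20; cpd via pin tool; 1 mM Gln soln; GluOx/HRP/Amplex Red; RT 30 min; fluor. t0 & final.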
JMJD2A Tudor – blocks the human JMJD2A Tudor domain | Potency, µM (highest dose often 114 µM), for inactives: at the highest dose activity change, negative = inhibition, usual class: inhibitors | AlphaScreen JMJD2A-Tudor / H3K4me3 peptide binding | actives 4.4% (n = 390,000); further: on the % scale 0 is the no-effect control and ±100 the full control effect; nearly all actives have a fitted effect of over 50% in size
The depositor's hits bear a star; ? = inconclusive; / = not tested or not shown; [ ] = remark or other dose. The call rests on the fitted dose curve; in most records, active means well fitted curve in the direction sought with a large enough effect; inconclusive means small, poorly fitted or top-dose-only effect, or another doubt; inactive means no such curve, though single readings can be large; an effect the other way counts as inactive or inconclusive. Potency means the concentration at half of the fitted maximal effect.

SMILES	G9a block	BAZ2B block	HP1b binding inh	GLS inhibitor	JMJD2A Tudor
COc1ccccc1N1CC(C(=O)OCc2nc(N)nc(Nc3ccccc3)n2)CC1=O (stereo unspecified)	?	1%	27%	-2%	-22%
CCOC(=O)c1c(NC(=O)c2ccccc2)sc2c1CCc1ccccc1-2	?	1%	24%	-9%	44%
Cc1ccccc1OCCC(=O)Nc1ccc(S(=O)(=O)N2CCCC2)cc1	/	/	/	-8%	/
COc1ccc(N2C(=O)c3cccc4c(N(C)CCO)ccc(c34)C2=O)cc1	9%	3%	14%	-2%	-17%
O=C(Nc1ccc(Cl)cc1F)C1CCCN(C2=NS(=O)(=O)c3ccccc32)C1 (stereo unspecified)	50µM*	13%	22%	4%	-18%
O=C(CSc1nc2c(c(=O)[nH]1)CCC2)Nc1cccc(O)c1	-37%[59 µM]	-20%	33%	22%	-9%
CCOc1ccc(NC(=O)CSc2ncc3c(n2)-c2ccccc2N(Cc2ccccc2C)S3(=O)=O)cc1	-6%[59 µM]	4%	10%	0%	10%
CCN(c1cccc(C)c1)C(C(=O)Nc1ccc(OC)cc1)c1cc2c(cc1[N+](=O)[O-])OCO2 (stereo unspecified)	?	?	?	-10%	?
Fc1ccc(Br)cc1C1C=C(c2ccc(Br)cc2)Nc2nnnn21 (stereo unspecified)	11µM*	4%	72%	-3%	4%
O=C1NC(=S)SC1=C1CCCC1	18µM*	32µM*	1%	9%	?
CC1(C)CC(=O)C2=C(C1)OC1=C(C(=O)CC(C)(C)C1)C2c1ccc(O)cc1O	2.8µM*	?	2%	40%	-25%
Cn1c(SCC(=O)c2ccc(O)c(O)c2)nnc1-c1ccccc1	6%	?	16%	-23%	-14%
Cc1nc(C)c(-c2csc(Nc3ccc(N)cc3)n2)s1	40µM*	28µM*	?	28%	50µM*
O[C@H]1C[C@H](c2ccc(Cl)cc2)N(Cc2cccs2)C[C@@H]1n1cc(-c2ccc(F)cc2)nn1	/	/	/	1%	/
CCOc1cc(N2CCOCC2)c(OCC)cc1NC(=O)CCC1CCCC1	-4%[59 µM]	-34%	4%	28%	-24%
COCCCNC(=O)c1sc2nc(C)c(C(=O)Nc3ccc(C)cc3C)c(-c3ccccc3Cl)c2c1N	-32%[59 µM]	9%	63%	2%	1%
COc1ccc(NC(=O)c2ccccc2OCc2ccc(F)cc2)c(OC)c1	-5%	-11%	18%	-8%	-6%
COc1cc(/C=C2\SC(=S)N(Nc3ccccc3)C2=O)cc(OC)c1OC	?	22µM*	?	9%	?
Cn1cccc1/C=C1\SC(=S)N(NC(=O)c2ccc(F)cc2)C1=O	9%	35µM*	-38%	8%	?
COc1ccccc1C(CCN(Cc1cccs1)C(C)=O)c1ccco1 (stereo unspecified)	45µM*	79µM*	8%	-1%	-28%
CC(=O)NC(C)c1cc(Cl)c2ccccc2c1O (stereo unspecified)	-1%[0.501 µM]	-4%	43%	7%	-11%
Cc1ccc(CC2SC(N)=NC2=O)cc1 (stereo unspecified)	16%	-39%	55%	1%	-23%
CCN(Cc1ccccc1)C(=O)c1cc2ccc3cccnc3c2[nH]1	-26%[59 µM]	4%[57.1 µM]	11%	-9%	-18%
Cc1cc(S(=O)(=O)NC2CCCCC2)ccc1OCC(=O)NCc1ccccn1	10%[59 µM]	-27%	21%	4%	28µM*
O=C(N/N=C/C=C\c1ccccc1[N+](=O)[O-])c1cc(-c2ccccc2)nc2ccccc12	0%[59 µM]	-31%	17%	4%	-33%
SMILES	G9a block	BAZ2B block	HP1b binding inh	GLS inhibitor	JMJD2A Tudor
CCc1ccccc1Oc1nc(NCCOC)nc2cc(-c3ccccc3)sc12	/	/	/	0%	/
CC(Oc1ccccc1)C(=O)Nc1nnc2n1CCS2 (stereo unspecified)	1.6µM*	20µM*	-5%[57 µM]	-8%	28µM*
O=C(Nc1ccc(N2CCCC2)c(Cl)c1)c1ccc([N+](=O)[O-])o1	25µM*	18µM*	?	4%	45µM*
C=CCOc1ccc(C(=O)N(Cc2ccc(N(C)C)cc2)C2CCS(=O)(=O)C2)cc1 (stereo unspecified)	50µM*	?	-21%	1%	?
CC(C)CC(=O)/C(=C\c1ccc(Cl)cc1Cl)n1cncn1	79µM*	-4%	35%	-3%	-18%
O=C(Nc1ccc2c(c1)OCO2)C1CC(=O)N(c2ccc3c(c2)OCCO3)C1 (stereo unspecified)	-7%	?	28%	-8%	-3%[57.1 µM]
CCOC(=O)c1c(-c2ccccc2Cl)csc1NC(=O)c1cc(S(=O)(=O)N2CCOCC2)ccc1C	7.9µM*	-27%	?	0%	-13%
c1ccc(N2CCN(c3nc4ccccc4n4cnnc34)CC2)cc1	-10%	-21%	24%	9%	-28%
O=S(=O)(NCc1ccccc1)c1ccc(NC(=S)NCc2ccco2)cc1	50µM*	?	-16%	9%	?
CCOC(=O)c1c(SCCN2CCCCC2)n(-c2ccccc2)c(=S)n(-c2ccccc2)c1=O	/	/	24%	8%	-3%
S=c1[nH]nc(-c2cccnc2)n1C1CCCCC1	20µM*	4%	26%	3%	5µM*
c1nc(SSc2ncnc3nc[nH]c23)c2[nH]cnc2n1	/	/	?	-25%	0.79µM*
Cc1ncoc1C(=O)N1CCc2c([nH]c3ccccc23)C1C(C)(C)C (stereo unspecified)	?	-28%	19%	4%	-22%
CCN(CC(=O)Nc1ccc(NC(C)=O)cc1)C(=O)CSCc1c(C)noc1C	11%[0.501 µM]	4%	24%	4%	-3%
CN(C)c1cc(-c2cccc(NS(C)(=O)=O)c2)ncn1	-9%[0.501 µM]	/	/	/	/
Cc1ccc([N+](=O)[O-])c2cccnc12	/	-13%	7%	6%	-17%
CCOC(=O)C1=C(C)NC(C)=C(C(=O)OC)[C@@H]1c1cccc([N+](=O)[O-])c1	1%[21.5 µM]	/	/	/	/
COc1ccc2noc3c2c1C(=O)c1ccccc1-3	/	/	-14%	-13%	?
c1ccc(Nc2ccccn2)nc1	0.5µM*	?	4%	-2%	?
O=C(O)c1ccccc1NS(=O)(=O)c1ccc(NNC(=S)Nc2ccc(OC(F)F)cc2)c([N+](=O)[O-])c1	10µM*	7.9µM*	10µM*	?	25µM*
Cc1cc(C)c2c(=O)n(CC(=O)Nc3cccc(Cl)c3C)sc2n1	0.28µM*	?	7.9µM*	?	2µM*
COc1ccc(C2C3=C(CCCC3=O)NC3=C2C(=O)c2ccccc23)cc1 (stereo unspecified)	/	35µM*	?	-17%	50µM*
Cn1c(SCc2ccccc2F)nnc1-c1ccccn1	-7%	56µM*	32%	3%	-5%
Oc1c(I)cc(I)c2cccnc12	50µM*	9%	-20%	6%	56µM*
COc1cc(OC)c(C(=O)OCC(=O)Nc2ccc(S(=O)(=O)N3CCOCC3)cc2)cc1OC	/	/	17%	-3%	-18%
COc1cc(CN2CCN(Cc3ccc(C(F)(F)F)cc3)CC2)cc(OC)c1OC	-2%[0.501 µM]	18µM*	?	0%	20µM*
CCN(c1ccccc1)S(=O)(=O)c1ccc(OC)c(NC(=O)c2c(C)noc2C)c1	-39%	3%	22%	-13%	1%
